Screening results (PubChem BioAssay)
USP1-UAF1 inh: Inhibitors of USP1/UAF1: Primary Screen. Ubiquitin carboxyl-terminal hydrolase 1 (Homo sapiens), O94782. recombinant USP1/UAF1, Ub-Rhodamine cleavage fluorescence. Potency, µM (top dose mostly 57.1 µM), inactives show at the top dose activity change, negative = inhibition, hits mostly inhibitors. 0.23% of 390,000 active. AID 743255, 2014; also: % is scaled to controls: 0 for no effect and ±100 for the full control effect; nearly all actives have a fitted effect of over 60% in size
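1 nM enzyme complex + cpd, 15 min RT; start with Ub-Rho 150nM final; kinetic fluorescence ex 480/em 540, 6 reads q60 s. Buffer 50mM HEPES pH 7.8, 0.5mM EDTA, 0.1 mg/ml BSA, 1mM TCEP, 0.01% Tween-20.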
EPAC1 agonist: qHTS for Agonist of cAMP-regulated guanine nucleotide exchange factor 3 (EPAC1): primary screen. Rap guanine nucleotide exchange factor 3 (Homo sapiens), O95398. EPAC1 agonist qHTS, biochemical assay; response scale: 100% = response to 6.5 mM cAMP. Potency, µM (top dose mostly 154 µM), for inactives: at the top dose activation, most hits filed as activators. 0.073% of 360,000 active; also: nearly all actives have a fitted effect of over 60% in size
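Read-out is the fluorescence drop as BODIPY-GDP leaves Rap1B (480 nm excitation, 540 nm emission), recorded every 5 minutes over 30 minutes. Reactions held 100 nM EPAC1, 250 nM Rap1B–BODIPY-GDP and 50 uM GDP, with 6.5 mM cAMP setting full activation.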
EPAC2 ag: qHTS for Agonist of cAMP-regulated guanine nucleotide exchange factor 4 (EPAC2): primary screen | Rap guanine nucleotide exchange factor 4 (Homo sapiens), Q8WZA2 | EPAC2 activation, biochemical qHTS; response scale: 100% = 6.5 mM cAMP response | Potency, µM (doses to about 154 µM), without a hit: at the highest dose activation, actives largely listed as activators | 0.079% of 360,000 active; also: nearly all actives have a fitted effect of over 50% in size
Target sequence (Q8WZA2 whole entry, looked up): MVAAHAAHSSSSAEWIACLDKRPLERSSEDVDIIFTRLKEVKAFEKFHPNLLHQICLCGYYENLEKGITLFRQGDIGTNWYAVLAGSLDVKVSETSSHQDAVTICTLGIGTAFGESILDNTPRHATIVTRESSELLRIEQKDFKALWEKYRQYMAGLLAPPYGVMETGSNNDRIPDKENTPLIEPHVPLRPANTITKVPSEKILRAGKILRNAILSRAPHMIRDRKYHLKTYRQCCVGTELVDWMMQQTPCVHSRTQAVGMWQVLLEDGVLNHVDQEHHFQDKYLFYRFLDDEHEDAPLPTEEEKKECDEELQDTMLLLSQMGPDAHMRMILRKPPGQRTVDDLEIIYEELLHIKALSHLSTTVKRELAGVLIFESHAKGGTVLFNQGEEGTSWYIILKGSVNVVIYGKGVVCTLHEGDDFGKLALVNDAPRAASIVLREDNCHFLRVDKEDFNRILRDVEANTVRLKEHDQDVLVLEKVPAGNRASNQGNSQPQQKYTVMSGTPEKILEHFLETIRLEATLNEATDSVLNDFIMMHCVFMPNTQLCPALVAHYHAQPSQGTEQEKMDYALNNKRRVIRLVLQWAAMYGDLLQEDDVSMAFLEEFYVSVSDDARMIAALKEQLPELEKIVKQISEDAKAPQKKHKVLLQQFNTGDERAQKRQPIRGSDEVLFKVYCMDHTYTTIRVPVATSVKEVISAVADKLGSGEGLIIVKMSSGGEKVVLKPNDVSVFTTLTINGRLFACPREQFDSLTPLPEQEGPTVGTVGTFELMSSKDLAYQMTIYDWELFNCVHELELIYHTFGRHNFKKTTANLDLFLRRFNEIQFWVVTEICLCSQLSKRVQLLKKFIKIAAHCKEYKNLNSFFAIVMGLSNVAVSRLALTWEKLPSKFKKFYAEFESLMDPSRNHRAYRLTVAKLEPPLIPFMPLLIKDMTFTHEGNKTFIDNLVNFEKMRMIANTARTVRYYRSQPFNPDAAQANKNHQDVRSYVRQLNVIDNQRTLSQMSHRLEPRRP
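Readout is BODIPY fluorescence (480 nm excitation, 540 nm emission), which falls as labeled GDP is exchanged off Rap1B. EPAC2 at 100 nM acted on 250 nM RAP1B-BODIPY-GDP with 50 uM GDP present.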
EPAC1 antagonist: qHTS for Antagonist of cAMP-regulated guanine nucleotide exchange factor 3 (EPAC1): primary screen | Rap guanine nucleotide exchange factor 3 (Homo sapiens), O95398 | Potency, µM (series often up to 115 µM), for inactives: at the highest dose activity change, negative = inhibition, actives largely listed as inhibitors | 0.14% of 360,000 active | EPAC1 GEF assay, Rap1b-BODIPY-GDP exchange fluorescence;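 also: plate controls were vehicle for no effect and positive control for full effect; nearly all actives have a fitted effect of over 50% in size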
EPAC2 antag: qHTS for Antagonist of cAMP-regulated guanine nucleotide exchange factor 2 (EPAC2): primary screen. EPAC2 GEF exchange of Rap1B-BODIPY-GDP, fluorescence. Potency, µM (doses to about 114 µM), without a hit: at the highest dose activity, negative = inhibition, hits mostly inhibitors. 0.18% of 360,000 active; also: % is scaled to controls: 0 for no effect and ±100 for the full control effect; nearly all actives have a fitted effect of over 45% in size
BRCA1 expr act: qHTS Assay to Identify Small Molecule Activators of BRCA1 Expression | AID 624202, 2012 | 1.1% of 380,000 active | Potency, µM (series often up to 46.1 µM), inactives show at the top dose activation, most hits filed as activators | MCF7-BRCA1-FFLuc reporter, luminescence, 48 h; response scale: scaled: vehicle 0%, 10 µM genistein 100%; also: nearly all actives have a fitted effect of over 80% in size
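Reporter cells (MCF7, BRCA1 promoter-firefly luciferase) received library compounds across a concentration series for 48 h. End-point luminescence was measured and concentration-effect curves derived after normalization.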
Starred values were filed as active, the others as inactive; ? = inconclusive; . = not tested or not shown. Sampled rows, rich in hits. Any-hit rate of the full collection: about 1.4%. Calls follow the shape of the dose curve; as a rule, active = well fitted curve in the direction sought with a large enough effect; inconclusive = small, poorly fitted or top-dose-only effect, or another doubt; inactive = no such curve, though single readings can be large; an effect the other way counts as inactive or inconclusive. Potency is read from the fitted curve at half-maximal effect.

SMILES	USP1-UAF1 inh	EPAC1 agonist	EPAC2 ag	EPAC1 antagonist	EPAC2 antag	BRCA1 expr act
CCOC(=O)C1=C(c2ccccc2)N=c2s/c(=C\c3cc(OC)c(OC)c(OC)c3)c(=O)n2C1c1cccs1 (stereo not given)	22µM*	10%	14%	-3%	-7%	-5%
Cc1ccc(/C=C2\SC(=S)N(Cc3ccccc3)C2=O)o1	-26%	3%	8%	-14%	-1%	-10%
COc1cccc(-c2cnc3cccnn23)c1	.	7%	5%	-7%	-10%	13µM*
O=c1c(N2CCOCC2)coc2ccccc12	-16%	-5%	-5%	-19%	-2%	-14%
Cc1cc2ccccn2c1C(=O)c1ccc(Cl)c([N+](=O)[O-])c1	-2%	4%	3%	-10%	11µM*	-27%
CCCCCN1CC(=O)N2Cc3[nH]c4ccccc4c3C[C@H]2C1=O	-17%	-4%	4%	7%	0%	-10%
CC(C)C(=O)Nc1ccc(NC(=O)c2ccccn2)cn1	-18%	1%	0%	8%	-1%	2.5µM*
N#CC(C#N)=C1C=C2C=C(N3CCOCC3)CCC2CC1 (stereo not given)	4µM*	?	56µM*	152%	79%	-5%
COc1ccc(S(=O)(=O)N2CCC[C@H]2C(=O)N2CCC[C@H]2C(=O)NCc2ccncc2)cc1C	.	-2%	7%	-21%	1%	13%
O=C(/C=C/c1ccc(C(F)(F)F)cc1)OC(C(=O)NC1CC1)c1ccccc1 (stereo not given)	.	.	.	.	.	-3%
CCCC(=O)Nc1ccc2c(c1)c1ccccc1n2CC	-3%	-1%	3%	-22%	-8%	-62%
O=C(CCc1nnc(CCCc2ccccc2)o1)NCCc1ccccc1	-8%	-6%	6%	-12%	1%	4%
O=C1C=C(O)c2c(O)cc(O)c(O)c2C1=O	-23%	-22%	-2%	?	7%	-4%
CCOc1ccc(C(=O)Cc2cc3cccc(OC)c3oc2=O)cc1	-15%	-2%	6%	-3%	-3%	23%
COc1cc(NC(=O)c2cc(-c3ccccc3O)no2)cc(OC)c1OC	-13%	.	.	.	.	.
CCn1c(-c2cc(-c3ccc(OC(C)C)cc3)nc3ccccc23)n[nH]c1=S	-11%	?	24%	-4%	-4%	7.1µM*
COC(=O)CSc1nc2cc3c(cc2cc1C#N)OCO3	3%	8%	4%	-9%	-7%	?
CCCCCOc1ccc(CN2CCOCC2)cc1Cl	-12%	6%	12%	8%	-6%	8.9µM*
Cc1ccc(NC(=O)COc2ccc3c(c2)OCO3)c(Cl)c1	-5%	-1%	2%	6%	5%	14µM*
O=C1NC(=Nc2ccccc2)S/C1=C\C=C\c1ccco1	-19%	-1%	0%	?	4%	-20%
COCCn1c(N)c(C(=O)NCC2CCCO2)c2nc3ccccc3nc21 (stereo not given)	25µM*	-8%	3%	?	-27%	-59%
CCOc1ccc(Nc2ncnc3c2nc2n3CCCCC2)cc1	-19%	.	.	.	.	12%
O=C1CSC(c2ccc(Cl)cc2Cl)N1c1ccccn1 (stereo not given)	-27%	10%	23%	-14%	18µM*	-5%
COc1ccc(OC)c(NC(=O)c2ccc3c(SCC(=O)O)c4c(nc3c2)CCCC4)c1	-16%	.	.	.	.	8%
CC1Cc2nc(SCC(=O)Nc3nccs3)n(Cc3ccccc3)c(=O)c2S1 (stereo not given)	?	3%	10%	-4%	7%	0%
SMILES	USP1-UAF1 inh	EPAC1 agonist	EPAC2 ag	EPAC1 antagonist	EPAC2 antag	BRCA1 expr act
Cc1cc(/C=C2/NC(=O)N(c3ccccc3)C2=O)c(C)n1-c1cccnc1	-19%	2%	7%	-3%	-2%	1.3µM*
O=C(Nc1ccc(Cl)cc1)N1CC=CCC1	-12%	-6%	4%	-9%	10%	7.9µM*
COc1cc(/C=C2\SC(=Nc3ccccc3)N(CCc3c[nH]c4ccccc34)C2=O)ccc1OC(C)C(=O)O (stereo not given)	1%	100µM*	-10%	?	?	-18%
CCN=c1scc(-c2ccco2)n1/N=C/c1ccc(OC)c(O)c1	-15%	?	10%	-23%	-18%	6.3µM*
COC(=O)c1sc(-c2ccc(C(C)(C)C)cc2)cc1NC(=O)c1ccccc1C(=O)O	28µM*	-25%	-4%	56µM*	-9%	-10%
O=C(Nc1ccccc1O)c1ccc2c(c1)C(=O)N(N1C(=O)c3ccccc3C1=O)C2=O	-6%	-5%	0%	11%	1%	-25%
O=C(CSc1nc2ccccc2o1)N/N=C/c1ccc(O)c(O)c1	1%	3%	10%	50µM*	-11%	2%
Cc1nc2c(ccc3nc(NC(=O)c4ccc5c(c4)OCCO5)sc32)s1	-23%	1%	8%	4%	17%	2.8µM*
CC(C)(C)N1CC(C(=O)Nc2ccc(S(=O)(=O)N3CCCCC3)cc2)CC1=O (stereo not given)	-4%	1%	10%	2%	-3%	6%
COc1ccc2cnn(-c3ccc(C)cc3)c(=O)c2c1OC	-20%	-9%	13%	10%	8%	4.5µM*
CN(C=O)c1ccc(CSc2ccccc2)cc1	-6%	1%	12%	-10%	-6%	8.9µM*
Oc1ccccc1-c1nnc(COc2ccccc2)o1	-21%	1%	2%	-27%	-3%	60%
Nc1c(C(=O)NCc2ccccc2)nnn1Cc1cccc(Br)c1	-12%	.	.	.	.	.
Cc1cn2c(=O)cc(COC(=O)c3ccc(NC(=O)COc4ccccc4C)cc3)nc2s1	-12%	.	.	.	.	.
COc1c(C)cccc1C(=O)Nc1ccc(CN2CCOCC2)cc1	6%	10%	13%	1%	-2%	2.5µM*
Cc1n[nH]c(=O)n1-c1ccc(OCc2ccccc2)cc1	-20%	5%	3%	0%	0%	5.6µM*
